Results on 13 compounds are retold here after PubChem BioAssay (NCI).

The panel holds about 83,000 compounds, 20% with a hit somewhere; the sample as a whole holds those more often.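 The endpoint reported here, percent growth, reads 100 for growth as untreated, 0 for no net growth and -100 for all cells dead.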 Unmarked numbers belong to inactive results. Calls of active or inactive are those of the source. Rule for the calls: active = growth percent below 10; inactive = the rest.

Holding throughout (experiment): NCI-60 one-dose screen, 48 h (100 = growth as untreated, 0 = no growth, -100 = all killed)
Holding throughout (details): 10 µM unless noted

The subject of assay [1] is DU-145 prostate.
Assay [2] has as its system K-562 leukemia.
Assay [3] concerns MALME-3M melanoma.
Assay [4] deals with MDA-MB-231 breast.
The test system of assay [5] is RXF 393 renal.
Assay [6] concerns SF-268 CNS.
In assay [7] the test system is SF-295 CNS.
Assay [8] has as its system SF-539 CNS.
In assay [9] the test system is UACC-257 melanoma.
Assay [10] relates to M14 melanoma.
For assay [11], the system named is HCT-15 colon.
In assay [12] the test system is HT29 colon.
For assay [13], the system named is SNB-75 CNS.
For assay [14], the system named is SNB-19 CNS.
Assay [15] deals with U251 CNS.
The subject of assay [16] is PC-3 prostate.
In assay [17] the test system is SK-MEL-5 melanoma.
The subject of assay [18] is UACC-62 melanoma.
Assay [19] deals with LOX IMVI melanoma.
Assay [20] relates to SK-MEL-28 melanoma.

On to `CCOC(=O)c1cc(C(=O)c2ccc(OC)c(OC)c2)n2ccc(-c3ccccn3)cc12`, for which the growth in [1] is 65.1%; in assay [2], 107%; in assay [3], 49.6%; in assay [4], 58.1%; in assay [5], 63.9%; in [6], 25.3%. The growth in [7] is 69.1%; in [8], 29.6%; in assay [9], 76.3%; in [10] it was 101%; in [11], 83%; in [12] it was 76.4%. Moreover, the growth in assay [13] was 24.1%; in [14], 67.8%; in [15], 21.7%; in assay [16], 87%; in [17] it was 37.1%; in [18], 83.5%. Moreover, the growth is 84.7% in [19] and 71% in [20].
Take `CC(=O)O.CC(=O)O.O.[Fe]`: the growth is 105% in assay [1]; 139% in [2]; 91.5% in assay [3]; 99.2% in [4]; 110% in assay [5]; 95.1% in [6]. In addition, the growth in assay [7] is 127%; in assay [8], 103%; in [9], 103%; in assay [10], 106%; in assay [11], 111%; in assay [12] it was 98.7%. In addition, the growth in assay [13] is 114%; in [14], 98.2%; in assay [15], 107%; in [16] it was 93.4%; in [17] it was 107%; in [18] it was 93.7%. In addition, the growth in [19] was 100%; in assay [20], 112%.
`CC1=CC[C@@H]2C(C)(C)[C@@H](O)CC[C@@]2(C)[C@@H]1COc1ccc2ccc(=O)oc2c1`: the growth in assay [1] is 68.9%; in assay [2], 36%; in assay [3], 72.3%; in [4], 78.7%; in assay [5] it was 65%; in assay [6], 66.1%. The growth in assay [7] was 46.5%; in assay [8], 85.6%; in assay [9], 102%; in [10], 76.9%; in assay [11] it was 29.4%; in [12], 70.5%. Besides, the growth in assay [13] was 62.1%; in [14], 81.2%; in assay [15] it was 67.9%; in [16], 30.6%; in assay [17] it was 28.7%; in [18] it was 22.9%. Also, the values for the growth in assay [19] and in assay [20] were 52.2% and 91.4%, respectively.
Take `CC1(C)CC[C@]2(C(=O)O)CC[C@]3(C)C(=CC[C@@H]4[C@@]5(C)C/C(=C/c6cccnc6)[C@H](O)C(C)(C)[C@@H]5CC[C@]43C)[C@@H]2C1`: the growth in assay [1] was 5.35% [100 µM] (active); in assay [2], 9.27% [100 µM] (active); in assay [3], -30.1% [100 µM] (active); in assay [4], -24.3% [100 µM] (active); in assay [5] it was -37.4% [100 µM] (active); in [6], 22.4% [100 µM]. The growth is -7.25% [100 µM] (active) in [7]; -26.8% [100 µM] (active) in [8]; -8.97% [100 µM] (active) in assay [9]; 3.32% [100 µM] (active) in [10]; -5.12% [100 µM] (active) in assay [11]; -79.4% [100 µM] (active) in assay [12]. Further, the growth in [13] is 19.5% [100 µM]; in [14], 16.6% [100 µM]; in [15], -8.69% [100 µM] (active); in assay [16] it was 4.87% [100 µM] (active); in [17], -77.1% [100 µM] (active); in [18] it was -56% [100 µM] (active). In addition, the growth is -87.1% [100 µM] (active) in assay [19] and -35.3% [100 µM] (active) in [20].
Take `O=C(Nc1cccc2ccccc12)c1cc2ccccc2cc1O`: the growth in [1] is 25.7%; in assay [2] it was 14.7%; in [3], -12.3% (active); in [4], -22.1% (active); in [5], 22.7%; in assay [6] it was 23.8%. Further, the growth is 6.2% (active) in assay [7]; 17.7% in assay [8]; 5.69% (active) in assay [9]; 32.2% in assay [10]; 19.1% in assay [11]; 68.9% in assay [12]. Also, the growth is 12.8% in assay [13]; 22.9% in assay [14]; 8.21% (active) in assay [15]; 2.08% (active) in assay [16]; -57.3% (active) in assay [17]; 17.4% in [18]. Also, the results for the growth in [19] and in assay [20] were 13.7% and 45.7%, respectively.
Take `O=C(NNc1ccc(-c2ccccc2)nn1)c1ccccc1`: the growth in [1] was 104%; in assay [2] it was 92.2%; in assay [3], 100%; in assay [4], 97.4%; in assay [5], 110%; in [6], 95%. The growth is 94.3% in assay [7]; 102% in assay [8]; 103% in [9]; 98.8% in assay [10]; 103% in assay [11]; 107% in assay [12]. In addition, the growth in [13] was 71%; in [14], 95.4%; in assay [15], 101%; in assay [16], 102%; in assay [17], 102%; in [18] it was 96.6%. Further, the growth in assay [19] was 98.9%; in assay [20], 105%.
Take `C1=C[C@H]2O[C@@H]1c1ccc3[nH]ccc3c12`: the growth in assay [1] is 116%; in assay [2], 53.3%; in [3] it was 102%; in assay [4], 93.4%; in assay [5], 92.5%; in assay [6] it was 104%. Also, the growth is 103% in assay [7]; 107% in assay [8]; 91.6% in [9]; 86.3% in assay [10]; 78.8% in assay [11]; 87.7% in assay [12]. Further, the growth in [13] was 83.4%; in assay [14], 96.8%; in assay [15], 103%; in [16], 98%; in assay [17] it was 90.4%; in assay [18] it was 78.8%. Moreover, the growth is 100% in assay [19] and 94% in assay [20].
Consider `Cc1cc(C)nc(SCC(=O)Nc2cccc(N=Cc3ccccc3O)c2)n1`, for which the growth in assay [1] is 104%; in assay [2], 96.2%; in assay [3], 101%; in [4] it was 89.5%; in assay [5] it was 101%; in assay [6], 98.7%. Besides, the growth in [7] is 102%; in [8] it was 100%; in assay [9] it was 103%; in assay [10], 98.2%; in assay [11], 105%; in [12] it was 101%. Also, the growth in assay [13] is 81.9%; in assay [14], 93%; in [15], 94.9%; in assay [16] it was 90.3%; in [17], 103%; in assay [18], 94.1%. The figures for the growth in assay [19] and in assay [20] were 103% and 106%, respectively.
As to `N#Cc1ccc(-c2ccc(COc3ccc(CC4SC(=O)NC4=O)cc3)cc2)cc1` (stereo not given), the growth is 92.6% in assay [1]; 28.3% in [2]; 59.5% in [3]; 71.2% in assay [4]; 97.5% in assay [5]; 63.6% in [6]. The growth in [7] is 50.3%; in [8], 65.5%; in assay [9], 84.9%; in assay [10], 73.4%; in [11], 63.6%; in [12], 103%. In addition, the growth in assay [13] is 67.8%; in assay [14], 63.3%; in [15], 63%; in assay [16], 54.4%; in [17], -18.3% (active); in [18], 51.4%. Moreover, the results for the growth in assay [19] and in assay [20] were 48.5% and 79%, respectively.
For `Cn1cc(-c2noc(-c3cn(C)c4ncc(F)cc34)n2)c2cc(Br)ccc21`, the growth was 84.6% in assay [1]; 86.6% in assay [2]; 57.5% in assay [3]; 60.8% in [4]; 90.9% in [5]; 76.1% in [6]. For the same compound, the growth is 84.6% in assay [7]; 71.3% in [8]; 98.7% in assay [9]; 85.7% in [10]; 76% in [11]; 47.3% in assay [12]. For the same compound, the growth in [13] is 61.2%; in assay [14], 75.9%; in assay [15], 29.4%; in [16] it was 75.3%; in assay [17], 83.9%; in assay [18] it was 76.1%. Besides, the values for the growth in [19] and in assay [20] were 70.7% and 83.7%, respectively.
As to `CCCCCCCCCCCCNC(=S)N/N=C/c1ccccc1O`, the growth in [1] was 68.1%; in assay [2], 61.2%; in assay [3], 98.9%; in assay [4] it was 78.8%; in [5] it was 107%; in [6], 65.5%. The growth in assay [7] was 70.7%; in [8], 85.4%; in [9], 98.2%; in assay [10], 78.1%; in assay [11], 56.9%; in [12], 36.6%. Also, the growth in [13] is 81.1%; in [14], 80.2%; in assay [15] it was 78.4%; in assay [16], 69.5%; in assay [17] it was 88.8%; in assay [18] it was 77.7%. In addition, the results for the growth in assay [19] and in assay [20] were 60.5% and 93.3%, respectively.
On to `CC(C)=CC/C=C(/C)[C@H]1CC[C@]2(C)[C@@H]1CC[C@@H]1[C@@]3(C)CC/C(=N/O)C(C)(C)[C@@H]3CC[C@]12C`, for which the growth in assay [1] is 73.7% [100 µM]; in assay [2], 33.9% [100 µM]; in assay [3] it was 81% [100 µM]; in assay [4], 50.5% [100 µM]; in assay [5], 61.3% [100 µM]; in assay [6], 72% [100 µM]. Further, the growth is 64.2% [100 µM] in assay [7]; 64% [100 µM] in assay [8]; 59.5% [100 µM] in [9]; 61.1% [100 µM] in [10]; 57.2% [100 µM] in assay [11]; 23.2% [100 µM] in [12]. In addition, the growth in assay [13] was 69.4% [100 µM]; in assay [14] it was 67.3% [100 µM]; in assay [15], 50.9% [100 µM]; in assay [16], 29.4% [100 µM]; in assay [17], 18.2% [100 µM]; in assay [18], 43.1% [100 µM]. For the same compound, the growth in [19] is 59.6% [100 µM]; in assay [20] it was 73.3% [100 µM].
Consider `O=C(O)c1cccc(CN2CCN(c3cc4c(cc3F)c(=O)c(C(=O)O)cn4C3CC3)CC2)c1O`, for which the growth in [1] was 112%; in assay [2], 102%; in assay [3], 96.3%; in assay [4], 106%; in assay [5], 118%; in assay [6], 105%. The growth is 104% in assay [7]; 101% in assay [8]; 97.7% in [9]; 101% in [10]; 104% in assay [11]; 102% in [12]. For the same compound, the growth in assay [13] was 92.2%; in [14], 99.2%; in assay [15], 96.2%; in [16], 93.7%; in assay [17], 102%; in assay [18], 102%. Moreover, the growth was 97.9% in assay [19] and 106% in assay [20].
